One sequence from PMC7862700, “An all-to-all approach to the identification of sequence-specific readers for epigenetic DNA modifications on cytosine” can be followed below.

What all share (assay): DAPPL (digital affinity profiling via proximity ligation, sequencing); 10 mM Tris-HCl pH 7.5, 50 mM NaCl, 1 mM DTT, 4% glycerol, room temperature, 30 min; GST-TFs on glutathione beads, 16-mer random dsDNA library, 0.1% formaldehyde crosslink after washing; high values mean tight binding
One assay deals with T1, FEV (Homo sapiens, UniProt Q99581 1-238).
T1 sequence: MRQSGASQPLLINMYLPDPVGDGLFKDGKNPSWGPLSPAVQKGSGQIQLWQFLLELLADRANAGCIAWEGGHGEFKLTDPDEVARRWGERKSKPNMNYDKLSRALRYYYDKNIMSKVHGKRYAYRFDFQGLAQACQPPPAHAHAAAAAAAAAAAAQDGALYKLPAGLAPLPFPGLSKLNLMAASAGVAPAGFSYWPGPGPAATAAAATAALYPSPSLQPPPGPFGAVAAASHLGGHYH
As to conditions: protein: recombinant; tags: N-terminal GST; dsDNA, one strand shown. In outline:
(§1)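 In yeast, human transcription factors were expressed with a GST fusion, then pulled down on glutathione beads and given DNA barcodes. Pooled with a tag-only sample, they were exposed to 200 nmole of a 16-mer random double-stranded DNA library (Tris/NaCl/DTT/glycerol buffer, room temperature, 30 min), washed, crosslinked with 0.1% formaldehyde, proximity-ligated using BsaI/T4 ligase for 1 h at 37 °C, PCR-amplified and read on an Illumina NextSeq500. Each hexamer's frequency of reads for a factor, divided by the matching frequency for the tag-only sample, gives the binding signal.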

In the next assay the target is ETV5 (Homo sapiens, UniProt P41161 1-510). The conditions noted are these: protein: recombinant; tags: N-terminal GST; dsDNA, one strand shown. In outline:
as §1

The target of a further assay is HSF1 (Homo sapiens, UniProt Q00613 1-529). The conditions noted are these: protein: recombinant; tags: N-terminal GST; chain copies: 3; dsDNA, one strand shown. The procedure, abridged: as §1
The target in another assay is T2, SPIC (Homo sapiens, UniProt Q8N5J4 1-248).
T2 sequence: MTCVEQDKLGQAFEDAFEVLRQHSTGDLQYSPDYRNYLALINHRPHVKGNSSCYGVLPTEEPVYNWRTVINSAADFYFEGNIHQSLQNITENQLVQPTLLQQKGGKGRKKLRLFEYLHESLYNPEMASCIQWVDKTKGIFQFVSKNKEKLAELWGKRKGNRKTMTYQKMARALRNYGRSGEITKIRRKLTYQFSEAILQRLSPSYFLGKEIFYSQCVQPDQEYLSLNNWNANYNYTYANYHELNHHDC
The conditions noted are these: protein: recombinant; tags: N-terminal GST; dsDNA, one strand shown. In outline: as §1

Another assay concerns the target ELF4 (Homo sapiens, UniProt Q99607 1-663). The conditions noted are these: protein: recombinant; tags: N-terminal GST; dsDNA, one strand shown. The procedure, abridged:
as §1

The next assay has as its target T3, ELK4 (Homo sapiens, UniProt P28324-2 1-405).
T3 sequence: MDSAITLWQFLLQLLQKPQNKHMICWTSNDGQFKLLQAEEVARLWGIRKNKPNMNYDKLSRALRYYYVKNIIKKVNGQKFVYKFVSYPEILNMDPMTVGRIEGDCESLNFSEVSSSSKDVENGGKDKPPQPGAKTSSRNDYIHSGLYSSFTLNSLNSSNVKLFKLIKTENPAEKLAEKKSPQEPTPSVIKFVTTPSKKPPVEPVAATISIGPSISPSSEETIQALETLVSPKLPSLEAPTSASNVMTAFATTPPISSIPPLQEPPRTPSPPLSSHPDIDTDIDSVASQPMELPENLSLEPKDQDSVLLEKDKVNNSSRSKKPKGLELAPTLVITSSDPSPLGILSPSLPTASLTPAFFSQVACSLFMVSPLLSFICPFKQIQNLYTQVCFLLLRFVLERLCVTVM
As to conditions: protein: recombinant; tags: N-terminal GST; dsDNA, one strand shown. The procedure, abridged: as §1

Another assay deals with T4, ETV2 (Homo sapiens, UniProt O00321 1-342).
T4 sequence: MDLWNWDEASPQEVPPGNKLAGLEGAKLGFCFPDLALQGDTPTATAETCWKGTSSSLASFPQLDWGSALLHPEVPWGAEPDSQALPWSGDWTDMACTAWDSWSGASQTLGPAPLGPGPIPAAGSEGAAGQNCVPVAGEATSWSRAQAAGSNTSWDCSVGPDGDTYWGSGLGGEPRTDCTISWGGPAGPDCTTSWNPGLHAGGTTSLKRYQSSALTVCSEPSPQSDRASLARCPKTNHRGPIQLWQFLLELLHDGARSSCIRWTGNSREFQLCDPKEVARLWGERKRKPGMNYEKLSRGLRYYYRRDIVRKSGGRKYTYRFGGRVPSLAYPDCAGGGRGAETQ
As to conditions: protein: recombinant; tags: N-terminal GST; dsDNA, one strand shown. In outline:
as §1

For a further assay, the target named is T5, ELF3 (Homo sapiens, UniProt P78545 1-371).
T5 sequence: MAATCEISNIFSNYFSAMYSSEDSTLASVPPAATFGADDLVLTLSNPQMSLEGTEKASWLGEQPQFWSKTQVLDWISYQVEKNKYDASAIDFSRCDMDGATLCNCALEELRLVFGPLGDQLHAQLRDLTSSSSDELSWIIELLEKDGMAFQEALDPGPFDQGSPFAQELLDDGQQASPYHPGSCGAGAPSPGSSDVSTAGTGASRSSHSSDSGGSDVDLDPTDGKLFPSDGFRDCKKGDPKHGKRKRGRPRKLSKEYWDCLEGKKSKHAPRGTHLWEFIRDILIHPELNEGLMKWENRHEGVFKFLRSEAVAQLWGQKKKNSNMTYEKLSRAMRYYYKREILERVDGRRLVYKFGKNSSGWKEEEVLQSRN
The conditions noted are these: protein: recombinant; tags: N-terminal GST; dsDNA, one strand shown. In outline: as §1

The target of the next assay is CRX (Homo sapiens, UniProt O43186 1-299). As to conditions: protein: recombinant; tags: N-terminal GST; dsDNA, one strand shown. In outline:
as §1

For another assay, the target named is ETV1 (Homo sapiens, UniProt P50549 1-477). As to conditions: protein: recombinant; tags: N-terminal GST; dsDNA, one strand shown. In outline: as §1
Another assay deals with T6, ERF (Homo sapiens, UniProt P50548 1-548).
T6 sequence: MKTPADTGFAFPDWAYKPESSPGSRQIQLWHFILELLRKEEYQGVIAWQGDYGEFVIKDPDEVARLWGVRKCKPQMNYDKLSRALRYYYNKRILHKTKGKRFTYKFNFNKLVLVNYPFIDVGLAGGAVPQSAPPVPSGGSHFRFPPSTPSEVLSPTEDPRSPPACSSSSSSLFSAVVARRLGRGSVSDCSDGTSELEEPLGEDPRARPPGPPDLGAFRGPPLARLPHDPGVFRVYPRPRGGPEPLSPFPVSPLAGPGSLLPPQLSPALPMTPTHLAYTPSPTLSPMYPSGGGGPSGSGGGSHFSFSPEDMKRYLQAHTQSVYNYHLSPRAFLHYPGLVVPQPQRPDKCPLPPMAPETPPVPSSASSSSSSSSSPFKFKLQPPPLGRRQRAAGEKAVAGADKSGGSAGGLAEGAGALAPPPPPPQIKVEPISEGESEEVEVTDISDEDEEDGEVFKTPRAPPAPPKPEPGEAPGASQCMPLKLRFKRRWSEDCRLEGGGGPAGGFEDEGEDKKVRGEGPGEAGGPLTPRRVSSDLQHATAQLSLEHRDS
As to conditions: protein: recombinant; tags: N-terminal GST; dsDNA, one strand shown. In outline: as §1

In the next assay the target is T7, ETV3L (Homo sapiens, UniProt Q6ZN32 1-361).
T7 sequence: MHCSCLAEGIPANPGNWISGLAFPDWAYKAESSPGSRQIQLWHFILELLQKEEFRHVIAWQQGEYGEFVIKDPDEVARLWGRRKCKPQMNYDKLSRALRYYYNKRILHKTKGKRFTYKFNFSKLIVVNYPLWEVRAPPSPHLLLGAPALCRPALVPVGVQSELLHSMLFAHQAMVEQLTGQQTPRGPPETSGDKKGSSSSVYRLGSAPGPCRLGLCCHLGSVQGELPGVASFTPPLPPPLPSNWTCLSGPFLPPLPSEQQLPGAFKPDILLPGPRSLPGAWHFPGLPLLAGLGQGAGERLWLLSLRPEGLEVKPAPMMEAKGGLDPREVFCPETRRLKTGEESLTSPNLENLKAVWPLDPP
As to conditions: protein: recombinant; tags: N-terminal GST; dsDNA, one strand shown. The procedure, abridged: as §1

In a further assay the target is T8, ETS2 (Homo sapiens, UniProt P15036 1-469).
T8 sequence: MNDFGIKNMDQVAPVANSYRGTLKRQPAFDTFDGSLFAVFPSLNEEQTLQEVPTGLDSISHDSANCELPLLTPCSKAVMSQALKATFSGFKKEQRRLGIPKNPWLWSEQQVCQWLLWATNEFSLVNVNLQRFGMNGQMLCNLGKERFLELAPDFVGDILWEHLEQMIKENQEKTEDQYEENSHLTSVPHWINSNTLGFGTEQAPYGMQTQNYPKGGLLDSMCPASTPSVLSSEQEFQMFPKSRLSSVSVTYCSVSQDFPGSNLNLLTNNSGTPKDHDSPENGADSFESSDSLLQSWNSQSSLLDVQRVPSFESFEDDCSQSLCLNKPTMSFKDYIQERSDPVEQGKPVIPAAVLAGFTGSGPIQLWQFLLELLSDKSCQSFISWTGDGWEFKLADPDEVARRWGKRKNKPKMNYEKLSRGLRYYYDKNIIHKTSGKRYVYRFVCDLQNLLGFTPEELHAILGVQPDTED
As to conditions: protein: recombinant; tags: N-terminal GST; dsDNA, one strand shown. The procedure, abridged: as §1

The target of another assay is T9, SPDEF (Homo sapiens, UniProt O95238 1-335).
T9 sequence: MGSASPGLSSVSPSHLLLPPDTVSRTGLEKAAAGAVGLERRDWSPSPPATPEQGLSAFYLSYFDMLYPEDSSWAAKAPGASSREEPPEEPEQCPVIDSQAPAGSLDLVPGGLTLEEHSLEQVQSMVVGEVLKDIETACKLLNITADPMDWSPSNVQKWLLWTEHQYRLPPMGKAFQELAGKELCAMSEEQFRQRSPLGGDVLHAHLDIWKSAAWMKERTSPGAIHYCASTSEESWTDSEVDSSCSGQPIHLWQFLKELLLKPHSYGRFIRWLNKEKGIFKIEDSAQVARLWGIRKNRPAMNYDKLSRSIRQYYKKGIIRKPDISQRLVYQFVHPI
As to conditions: protein: recombinant; tags: N-terminal GST; dsDNA, one strand shown. In outline:
as §1

A further assay deals with T10, ETV7 (Homo sapiens, UniProt Q9Y603 1-341).
T10 sequence: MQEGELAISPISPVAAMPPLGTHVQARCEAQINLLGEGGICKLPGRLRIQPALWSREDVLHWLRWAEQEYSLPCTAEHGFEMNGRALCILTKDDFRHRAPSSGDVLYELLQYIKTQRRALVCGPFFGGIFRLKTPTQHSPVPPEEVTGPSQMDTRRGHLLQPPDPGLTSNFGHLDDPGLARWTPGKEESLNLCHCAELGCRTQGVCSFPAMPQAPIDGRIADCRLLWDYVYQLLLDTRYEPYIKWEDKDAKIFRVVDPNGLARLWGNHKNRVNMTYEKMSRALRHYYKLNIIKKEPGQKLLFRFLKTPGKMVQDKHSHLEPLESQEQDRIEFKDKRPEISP
The conditions noted are these: protein: recombinant; tags: N-terminal GST; dsDNA, one strand shown. The procedure, abridged: as §1

The target of a further assay is T11, ELF5 (Homo sapiens, UniProt Q9UKW6-2 1-255).
T11 sequence: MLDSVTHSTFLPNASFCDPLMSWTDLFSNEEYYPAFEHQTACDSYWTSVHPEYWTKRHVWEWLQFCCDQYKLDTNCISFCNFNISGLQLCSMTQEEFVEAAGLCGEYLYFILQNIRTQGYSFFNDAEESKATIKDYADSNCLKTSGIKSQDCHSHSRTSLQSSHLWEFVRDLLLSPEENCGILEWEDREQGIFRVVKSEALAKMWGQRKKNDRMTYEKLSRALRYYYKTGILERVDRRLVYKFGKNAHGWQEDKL
As to conditions: protein: recombinant; tags: N-terminal GST; dsDNA, one strand shown. In outline:
as §1

The target of the next assay is T12, ETV3 (Homo sapiens, UniProt P41162-2 1-143).
T12 sequence: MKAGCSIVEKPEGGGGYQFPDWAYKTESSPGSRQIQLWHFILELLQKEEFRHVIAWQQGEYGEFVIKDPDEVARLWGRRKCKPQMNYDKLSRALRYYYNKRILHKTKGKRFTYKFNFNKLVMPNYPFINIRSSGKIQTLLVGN
As to conditions: protein: recombinant; tags: N-terminal GST; dsDNA, one strand shown. In outline: as §1

In another assay the target is ETV6 (Homo sapiens, UniProt P41212 1-452). As to conditions: protein: recombinant; tags: N-terminal GST; dsDNA, one strand shown. In outline: as §1
Sequence of ETV6 (P41212 whole entry): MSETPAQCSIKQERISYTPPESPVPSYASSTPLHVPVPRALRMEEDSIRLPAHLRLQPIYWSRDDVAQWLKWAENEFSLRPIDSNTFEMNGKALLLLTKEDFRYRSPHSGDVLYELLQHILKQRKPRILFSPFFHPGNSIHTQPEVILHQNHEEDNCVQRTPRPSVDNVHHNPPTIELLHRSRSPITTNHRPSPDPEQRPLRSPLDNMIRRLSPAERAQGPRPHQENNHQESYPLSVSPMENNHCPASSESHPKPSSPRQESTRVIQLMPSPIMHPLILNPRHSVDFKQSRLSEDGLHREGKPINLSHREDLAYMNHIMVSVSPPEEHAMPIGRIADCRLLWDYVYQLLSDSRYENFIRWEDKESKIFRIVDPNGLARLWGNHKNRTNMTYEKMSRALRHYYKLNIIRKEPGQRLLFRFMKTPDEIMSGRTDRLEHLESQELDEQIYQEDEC

Sequence of HSF1 (Q00613 whole entry): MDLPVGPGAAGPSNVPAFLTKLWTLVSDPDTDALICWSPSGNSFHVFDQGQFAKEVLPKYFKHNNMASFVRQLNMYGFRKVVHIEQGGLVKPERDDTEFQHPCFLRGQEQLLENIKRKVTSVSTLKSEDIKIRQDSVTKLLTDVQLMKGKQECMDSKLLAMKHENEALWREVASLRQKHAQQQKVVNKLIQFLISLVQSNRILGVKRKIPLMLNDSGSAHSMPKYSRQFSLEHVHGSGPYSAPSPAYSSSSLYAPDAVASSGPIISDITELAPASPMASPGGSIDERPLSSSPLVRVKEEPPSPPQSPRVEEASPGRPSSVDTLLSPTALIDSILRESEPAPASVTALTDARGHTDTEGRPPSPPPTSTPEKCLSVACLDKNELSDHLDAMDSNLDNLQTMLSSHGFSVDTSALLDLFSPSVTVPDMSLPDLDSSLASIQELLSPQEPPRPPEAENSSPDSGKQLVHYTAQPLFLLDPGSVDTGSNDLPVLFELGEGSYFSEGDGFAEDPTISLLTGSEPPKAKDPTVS
Sequence of CRX (O43186 whole entry): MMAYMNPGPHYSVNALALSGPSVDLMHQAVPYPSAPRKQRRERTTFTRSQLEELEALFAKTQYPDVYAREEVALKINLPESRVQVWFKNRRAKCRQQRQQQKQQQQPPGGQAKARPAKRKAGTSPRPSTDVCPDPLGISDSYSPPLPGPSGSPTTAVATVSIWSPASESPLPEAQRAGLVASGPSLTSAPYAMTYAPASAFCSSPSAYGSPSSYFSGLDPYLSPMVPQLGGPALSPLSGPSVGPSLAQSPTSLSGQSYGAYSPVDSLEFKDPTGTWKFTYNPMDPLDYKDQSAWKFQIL
Sequence of ETV5 (P41161 whole entry): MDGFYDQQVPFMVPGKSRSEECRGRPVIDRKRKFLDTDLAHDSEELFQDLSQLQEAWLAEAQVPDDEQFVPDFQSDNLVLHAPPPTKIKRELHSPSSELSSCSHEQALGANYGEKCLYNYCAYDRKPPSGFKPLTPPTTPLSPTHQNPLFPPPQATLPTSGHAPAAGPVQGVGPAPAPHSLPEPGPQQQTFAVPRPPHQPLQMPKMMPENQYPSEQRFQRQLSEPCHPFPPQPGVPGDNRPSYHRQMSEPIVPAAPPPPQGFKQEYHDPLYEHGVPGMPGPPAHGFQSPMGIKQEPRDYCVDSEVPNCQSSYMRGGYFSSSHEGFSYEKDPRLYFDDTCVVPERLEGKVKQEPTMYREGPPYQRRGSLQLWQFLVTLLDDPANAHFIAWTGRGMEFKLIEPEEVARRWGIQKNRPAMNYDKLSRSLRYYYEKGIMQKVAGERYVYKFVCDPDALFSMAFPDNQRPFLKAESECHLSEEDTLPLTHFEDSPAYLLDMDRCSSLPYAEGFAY
Sequence of ELF4 (Q99607 whole entry): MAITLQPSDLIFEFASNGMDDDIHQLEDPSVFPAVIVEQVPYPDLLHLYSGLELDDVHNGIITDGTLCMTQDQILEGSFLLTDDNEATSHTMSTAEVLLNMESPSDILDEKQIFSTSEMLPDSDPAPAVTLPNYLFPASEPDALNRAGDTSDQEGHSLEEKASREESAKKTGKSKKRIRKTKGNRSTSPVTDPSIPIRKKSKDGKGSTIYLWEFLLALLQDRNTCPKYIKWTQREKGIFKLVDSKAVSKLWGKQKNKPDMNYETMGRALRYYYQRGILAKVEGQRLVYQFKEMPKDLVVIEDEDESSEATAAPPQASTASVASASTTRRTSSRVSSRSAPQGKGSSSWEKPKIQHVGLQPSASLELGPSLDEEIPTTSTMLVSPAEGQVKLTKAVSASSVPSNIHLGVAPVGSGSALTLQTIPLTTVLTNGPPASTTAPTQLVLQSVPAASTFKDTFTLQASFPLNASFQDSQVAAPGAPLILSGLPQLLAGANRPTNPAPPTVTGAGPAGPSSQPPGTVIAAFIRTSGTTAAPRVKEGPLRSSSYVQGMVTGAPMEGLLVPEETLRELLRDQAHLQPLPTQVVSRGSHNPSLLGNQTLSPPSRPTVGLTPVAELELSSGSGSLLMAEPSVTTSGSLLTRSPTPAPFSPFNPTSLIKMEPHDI
Sequence of ETV1 (P50549 whole entry): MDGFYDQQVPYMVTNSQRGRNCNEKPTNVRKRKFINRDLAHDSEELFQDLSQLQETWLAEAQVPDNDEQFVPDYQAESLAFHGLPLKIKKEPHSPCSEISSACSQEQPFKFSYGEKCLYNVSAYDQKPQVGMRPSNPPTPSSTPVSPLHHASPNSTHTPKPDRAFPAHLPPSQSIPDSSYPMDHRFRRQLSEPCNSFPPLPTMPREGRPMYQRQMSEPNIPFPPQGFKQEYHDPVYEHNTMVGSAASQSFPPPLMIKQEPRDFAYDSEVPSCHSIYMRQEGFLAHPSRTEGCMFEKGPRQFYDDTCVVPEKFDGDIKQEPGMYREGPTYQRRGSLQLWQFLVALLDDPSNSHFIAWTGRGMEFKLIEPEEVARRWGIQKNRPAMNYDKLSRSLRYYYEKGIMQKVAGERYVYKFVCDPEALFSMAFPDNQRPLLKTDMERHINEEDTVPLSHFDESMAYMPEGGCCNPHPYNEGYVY

On to GAAATA, for which the binding signal with FEV is 1.54 fold enrichment (6-mer frequency, TF over GST control); with ETV5 it was 1.63 fold enrichment (6-mer frequency, TF over GST control); with HSF1 it was 1.21 fold enrichment (6-mer frequency, TF over GST control); with SPIC it was 1.43 fold enrichment (6-mer frequency, TF over GST control); in the assay with ELF4, 1.35 fold enrichment (6-mer frequency, TF over GST control); with ELK4 it was 1.39 fold enrichment (6-mer frequency, TF over GST control). Besides, the binding signal was 1.42 fold enrichment (6-mer frequency, TF over GST control) in the assay with ETV2; 1.62 fold enrichment (6-mer frequency, TF over GST control) with ELF3; 1.11 fold enrichment (6-mer frequency, TF over GST control) with CRX; 1.54 fold enrichment (6-mer frequency, TF over GST control) with ETV1; 1.45 fold enrichment (6-mer frequency, TF over GST control) with ERF; 1.48 fold enrichment (6-mer frequency, TF over GST control) with ETV3L. In addition, the binding signal with ETS2 was 1.51 fold enrichment (6-mer frequency, TF over GST control); with SPDEF, 1.52 fold enrichment (6-mer frequency, TF over GST control); in the assay with ETV7, 1.6 fold enrichment (6-mer frequency, TF over GST control); in the assay with ELF5, 1.73 fold enrichment (6-mer frequency, TF over GST control); in the assay with ETV3, 1.54 fold enrichment (6-mer frequency, TF over GST control); with ETV6 it was 1.75 fold enrichment (6-mer frequency, TF over GST control).
